Compound activity as filed in PubChem.
KCNQ2 inh: KCNQ2 (rat) channel inhibition; AID 2156; B-score at 10 µM; actives 1.1% (n = 310,000); CHO-K1 KCNQ2, FluxOR thallium flux, 20 min; active compounds read low;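 active = fluorescence ratio B-score at most minus 3 library SDs, with starting brightness B-score within 2 library SDs, cut at about -5.5 in these data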
KCNQ2 pot: enhances the rat KCNQ2 potassium channel | CHO-K1 KCNQ2, FluxOR thallium flux fluorescence; active compounds read high | B-score at 10 µM | AID 2239 | actives 0.54% (n = 310,000);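 active = fluorescence ratio B-score at least 3 SD of library B-scores, with initial fluorescence B-score within 3 of them, cut at about 5.3 in these data; same plate scores as AID 2156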;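 note: B-score of peak minus minimum over baseline fluorescence ratio after K+ and Tl+ stimulus; positive B-score means potentiation of KCNQ2 with more thallium influx and brighter signal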
* marks the source's active call; other numbers are inactive results; i = inactive; . = no result given. Rows were chosen to be rich in hits. Some 1.6% of all compounds tested hit in one or more screens of this group.

SMILES | KCNQ2 inh | KCNQ2 pot
COCCCNC(=O)Cn1c(=O)n(CCCCCC(=O)NCc2ccc3c(c2)OCO3)c(=O)c2sccc21 | i | .
O=C(/C=C/c1c[nH]c2ccccc12)c1cccc2ccccc12 | i | .
Cc1nn(C)cc1C(=O)Nc1cc(Oc2ccc(Cl)cc2)cc([N+](=O)[O-])c1 | i | .
Cc1ccc(C(c2ccc(C)o2)c2cccc([N+](=O)[O-])c2O)o1 | i | .
O=C(NCCCN=C1NS(=O)(=O)c2ccccc21)c1ccc(Cl)cc1 | i | 0.41
N#Cc1cccc(NC(=O)CN2C(=O)NC(Cc3ccccc3)C2=O)c1 (stereo not drawn) | i | .
Cc1nc(N2CCN(c3ccccn3)CC2)c2c(C)c(C(=O)Nc3ccc(Br)cc3C)sc2n1 | -6* | -6
COc1cccc(CC(=S)N2CCOCC2)c1 | i | .
CCOc1cc(CNC2CCCC2)ccc1OCc1ccccc1Cl | i | .
Cc1cc(NC(=O)Nc2cccc(Cl)c2)n(-c2ccccc2)n1 | i | 1.1
Cc1oc(-c2ccc(Cl)cc2)nc1CN1CCC(C(=O)NCCCN2CCCC(C)C2)CC1 (stereo not drawn) | i | .
CCCOc1ccc(C(=O)NNC(=S)NC(C)=O)cc1 | i | 0.83
COc1ccc(CCNC(=O)CNS(=O)(=O)c2ccc(F)c(Cl)c2)cc1OC | i | .
CCOC(=O)c1cc(C(C)(C)C)oc1CNC(=O)c1c(C)oc2c1CCCC2 | -6.1* | -6.1
Oc1c(Br)cc(Br)cc1C=Nc1ccc2c(c1)OCO2 | i | 9.8*
CC(C)(C)c1nc2ccccc2c2nnc(SCC(=O)NCc3ccco3)n12 | -6.5* | -6.5
Cc1ccc(-n2nnnc2SCC(=O)NC2CCCc3ccccc32)c(C)c1 (stereo not drawn) | -6.5* | -6.5
CCC(C)c1ccccc1NC(=O)C(C)OC(=O)c1ccco1 (stereo not drawn) | i | 0.26
O=C(COc1ccc(C(=O)NCCN2CCOCC2)cc1)Nc1cccc(C(F)(F)F)c1 | -5.7* | -5.7
COC(=O)c1cccc(C#CC(NP(=O)(c2ccccc2)c2ccccc2)c2ccccc2)c1 (stereo not drawn) | -6.3* | -6.3
CC(C)(C)c1cc(C(=O)Nc2cccc3ccccc23)ccn1 | -5.8* | -5.8
CC(C)(C)NS(=O)(=O)c1ccc(/C=C/C(=O)O)cc1 | i | .
O=C1C2C(c3ccccc3)CC=CC2[C@H](c2ccc(C(F)(F)F)cc2)N1Cc1ccccc1 (stereo partly drawn) | -7.8* | -7.8
O=S1(=O)CCOCCCN1Cc1ccccc1 | i | .
Cc1ccc(S(=O)(=O)N2CCN(Cc3ccccc3C(F)(F)F)CC2)cc1 | -6* | -6
SMILES | KCNQ2 inh | KCNQ2 pot
CC(C)(C)NC(=O)C(=O)NNC(=O)c1ccc(C(C)(C)C)cc1 | i | 12*
Cn1c(CNc2ccc(Cl)cc2)nc2ccccc21 | i | .
COc1ccc(NC(=O)C2CCCN2S(=O)(=O)c2cccs2)c([N+](=O)[O-])c1 (stereo not drawn) | i | 0.33
CCOc1ccc(N(CC(=O)NC2CCC(C)CC2)S(=O)(=O)c2c(C)noc2C)cc1 (stereo not drawn) | i | 0.09
CCc1noc(C)c1C(=O)N(CCC(C)C)c1c(N)n(Cc2ccccc2)c(=O)[nH]c1=O | i | 0.76
CCC(C)(C)n1nnnc1C(c1cc2cc(OC)ccc2[nH]c1=O)N1CCc2ccccc21 (stereo not drawn) | i | 3
O=C(Cc1ccccn1)c1ccc(F)cc1 | i | 0.87
Cc1ccc(S(=O)(=O)Oc2ccccc2/C=N/NC(=O)c2c(Cl)cnn2C)cc1 | -6* | -6
COc1cccc(NC(=O)COc2ccc(C(=O)N3CCN(C)CC3)cc2)c1 | i | 2.2
CCc1nnc(NC(=O)c2cc(-c3cccnc3)nc3ccccc23)s1 | i | 1
Cc1ccc(C(=O)NCCc2ccc(S(N)(=O)=O)cc2)cc1[N+](=O)[O-] | i | .
O=C(CNCc1cccs1)Nc1ccc(OC(F)(F)F)cc1 | i | 1.2
C=CCNC(=S)Nc1sc2c(c1C(=O)OCC)CC(C)(CC)OC2 (stereo not drawn) | i | 9.9*
Cc1ccc([N+](=O)[O-])cc1NC(=O)c1ccc(CSc2ccccc2)cc1 | i | 0.57
CCCCN(CC(=O)NC1CCCC1)C(=O)C(=O)Nc1ccc2c(c1)OCCO2 | i | 1.7
CCOC(=O)N1CCN(C(=O)C2CC(=O)N(c3ccc(C)cc3)C2)CC1 (stereo not drawn) | i | .
Cc1onc(-c2c(Cl)cccc2Cl)c1C(=O)NN1CCCCCC1 | i | .
CCOC(=O)/C(C)=N/NC(=O)c1ccc([N+](=O)[O-])cc1 | i | 5.1
CC1=CC(C)(C)N2C(=O)C3(NCCc4c3[nH]c3ccccc43)c3cc(C)cc1c32 (stereo not drawn) | i | .
O=C(COc1ccc(Cl)cc1)NCCS(=O)(=O)N1CCN(c2ccccc2F)CC1 | i | .
COc1cccc(CN2CCNC(=O)C2CC(=O)N(C)Cc2cnccn2)c1OC (stereo not drawn) | i | 1.1
CC(C)(C)C1CCc2c(sc(NC(=O)c3cccs3)c2C(=O)N2CCCCC2)C1 (stereo not drawn) | -8.1* | -8.1
COc1ccccc1NC(=O)CSc1nc(=O)n(Cc2ccncc2)c2c1CCCC2 | i | 0.47
COc1cc(NC(=S)NCCc2ccccc2)c(OC)cc1NC(=O)C(C)C | -5.8* | -5.8
COc1ccc(-c2nc(CS(=O)(=O)CC(=O)NC3CCC(C)CC3)c(C)o2)cc1 (stereo not drawn) | i | .
SMILES | KCNQ2 inh | KCNQ2 pot
O=c1[nH]c(C2CCN(S(=O)(=O)/C=C/c3ccccc3)CC2)nc2c1nnn2Cc1ccccc1 | i | .
COc1ccc(N(C)S(=O)(=O)c2cccc(C(=O)OC(C(=O)Nc3cc(C)cc(C)c3)c3ccccc3)c2)cc1 (stereo not drawn) | -5.7* | -5.7
O=C(OCc1ccccc1Cl)c1cccnc1Cl | i | .
CN(C1CCCCC1)S(=O)(=O)c1cccc2nsnc12 | i | 0.13
Cc1ccc(CNC(=O)NC23CC4CC(CC(C4)C2)C3)cc1 | i | 11*
Cc1ccc(-n2nnnc2SCC(=O)N2CCCCC2)cc1 | i | .
O=C(C[n+]1cc(Br)cc2ccccc21)c1ccc(Br)cc1 | -6.1* | -6.1
CN(Cc1cccnc1)C(=O)CNC(=O)c1ccc(Cl)cc1Cl | i | 0.03
COc1ccc(CN(C)C(c2ccccc2)c2nnnn2-c2ccccc2C)c(OC)c1C (stereo not drawn) | -6* | -6
Fc1ccc2c(c1)C1C=CCC1C(c1cc3c(cc1Br)OCO3)N2 (stereo not drawn) | i | .
CCSc1ccc([C@@H]2[C@@H]3C(=O)N(CC)C(=O)[C@@H]3[C@]3(C(=O)OC)CCCN23)cc1 | i | .
Cc1ccc(-c2nn(-c3ccccc3)cc2C(=O)O)o1 | i | .
O=C(CCNC(=O)c1ccc(Br)cc1)NCc1ccccn1 | i | .
Brc1ccc(NCc2cccc3ccccc23)nc1 | -6* | -6
Cc1cccc(N=Cc2cc3c(cc2[N+](=O)[O-])OCO3)c1 | -6.5* | -6.5
COC(=O)CC1C(=O)NCCN1C(=O)CSc1nc2ccc([N+](=O)[O-])cc2s1 (stereo not drawn) | i | 0.43
Cc1ccc(-n2nc3c(=O)n(C(C)C(=O)NCc4ccccc4Cl)nc(C)c3c2C)cc1 (stereo not drawn) | -8.1* | -8.1
COc1ccccc1NC(=O)c1csc2c1CCCC2 | i | .
Cc1cc(C)c2[nH]c(=O)c(C(c3nnnn3CC3CCCO3)N3CCCC(C)C3)cc2c1 (stereo not drawn) | -5.6* | -5.6
Cc1cc(=O)[nH]c2ccc(Cl)cc12 | i | 0.91
Cc1ccc(NC2CCCN(C(=O)c3ccc(F)cc3)C2)cc1C (stereo not drawn) | i | .
CCOC(=O)c1cc2c(=O)n3ccccc3nc2n(Cc2ccco2)c1=NC(=O)c1ccccc1OCC | i | .
